Structures are written as SMILES. Screen size: about 380,000 compounds; about 4,000 (1.1%) were called active. About 3% were inconclusive and are not listed. Calls come from the whole dose curve; as a rule, active = well fitted activation curve with a large enough effect; inconclusive = small, poorly fitted or top-dose-only effect; inactive = no such curve, though single readings can be large or run the other way. The entries come from a sample that favours actives as a whole. A call without a number means that no potency is given here.
Potency is the fitted concentration of half-maximal effect.

The experiment in a line: qHTS Assay to Identify Small Molecule Activators of BRCA1 Expression. Note: nearly all actives have a fitted effect of over 80% in size. Particulars: MCF7-BRCA1-FFLuc reporter, luminescence, 48 h; series mostly up to 46.1 µM. Put shortly: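 Compounds are tested at multiple concentrations on MCF7 BRCA1-luciferase reporter cells seeded at 2000 per well; after 48 h, a single luminescence end-point is taken and curves fitted to the normalized data.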
(In qHTS, concentration-response curves come from the screen itself.)
On to `CCOc1ccc(OCC)c(NC(=O)CN(c2ccc(C)cc2)S(=O)(=O)c2c(C)n[nH]c2C)c1`, for which the Potency result was “inactive”.
As for `CCOc1ccc(NC(=O)Nc2ccc(N(C)C(C)=O)cc2)cc1`, the entry is “inactive”; as for `CCN1CCN(c2ccc(/C=C/c3ccnc4ccccc34)cc2)CC1`, “inactive”.
Turning to `O=C(CCCCn1c(=O)c2ccccc2n(CC(=O)Nc2cccc(C(F)(F)F)c2)c1=O)NCc1ccc2c(c1)OCO2`, the Potency entry is “inactive”.
As for `Cn1c(SCC(=O)N2CCCC2)nnc1-c1cccs1`, the entry is “inactive”; as for `CCS(=O)(=O)Nc1cccc(-c2cc(-c3ccccc3)c3cc(C)ccc3n2)c1`, “inactive”; as for `COc1ccc2c(c1)O/C(=C\c1ccccc1O)C2=O`, 12.6 µM (active).
As for `COc1ccc2c(c1)c(=O)c(S(=O)(=O)c1ccc(F)cc1)cn2CC(=O)Nc1ccc(C)cc1C`, the entry is “inactive”.
As for `COc1ccc(CCNc2nc(-c3ccc(F)cc3)cc(C(F)(F)F)n2)cc1OC`, the entry is “inactive”; as for `O=S(=O)(c1ccc(C2CCCCC2)cc1)N1CCN(c2ccc(Cl)c(Cl)c2)CC1`, “inactive”; as for `Cc1ccc2[nH]cc(CCCN3C(=O)c4ccccc4C3=O)c2c1`, “inactive”.
In the case of `CC(=O)c1cccc(NC(=O)[C@@H](NC(N)=O)C(C)C)c1`, the Potency result was “inactive”.
As for `Cc1ccc(NC(=O)c2ccco2)cc1`, the figure is 7.94 µM (active).
As for `CCCCOC(=O)CSc1ncnc2sc3c(c12)CCC(C)C3` (stereo not drawn), the entry is “inactive”; as for `CC1CCN(c2ccc(C(=O)Nc3nnc(C4CC4)s3)cc2[N+](=O)[O-])CC1`, “inactive”; as for `COc1cccc(CNC(=O)c2n[nH]c3ccccc23)c1`, 11.2 µM (active).
As for `COc1ccccc1CNc1ccc(-c2nc(-c3ccccc3C)no2)cc1[N+](=O)[O-]`, the entry is “inactive”; as for `CN(C(=O)CSc1nc2ccc(NC(=O)COc3ccccc3)cc2s1)c1ccccc1`, “inactive”; as for `COc1cc(/C=C2\Oc3ccc(C#Cc4ccc(O)cc4)cc3C2=O)cc(OC)c1`, “inactive”.
For `CC(C)(C)NC(=O)CSc1nc(-c2ccc(F)cc2)cc(C(F)(F)F)n1`, the Potency entry is “inactive”.
As for `O=C(Nc1ccccc1)c1ccc(NC(=O)c2cccs2)cc1`, the figure is 7.94 µM (active); as for `CC(=O)N1c2ccc(S(=O)(=O)N3CCCCCC3)cc2CC1C(=O)NCc1ccccc1C` (stereo not drawn), “inactive”.
As for `Brc1ccccc1C1N=C(c2ccccc2)NO1` (stereo not drawn), the entry is “inactive”; as for `O=C(CSc1nnc(-c2c[nH]c3ccccc23)o1)c1ccccc1`, 12.6 µM (active).
As for `COc1ccc2c(c1)c(N1CCCC1=O)c(C(=O)Nc1ccc(OC)c(Cl)c1)n2C`, the entry is “inactive”; as for `O=C(Nc1ccc2nc(SCC(=O)N3CCc4ccccc43)sc2c1)c1ccccc1F`, “inactive”.
Regarding `Cc1ccc(-c2noc(CSc3nnc(-c4ccc(Cl)cc4)n3C)n2)cc1`, the Potency result was “inactive”.
As for `CC(Nc1ccc(-c2nc(-c3ccco3)no2)cc1[N+](=O)[O-])c1ccccc1` (stereo not drawn), the entry is “inactive”.
For `Cc1c(NC(=O)Nc2cccc([N+](=O)[O-])c2)c(=O)n(-c2ccccc2)n1C`, the Potency entry is “inactive”.
As for `CCC(CC)NC(=O)CSc1nnc(-c2c[nH]c3ccccc23)o1`, the entry is “inactive”; as for `Cc1cccc(C(=O)OC(C)CN2CCN(C)CC2)c1` (stereo not drawn), 8.91 µM (active).
As for `O=C(NCc1ccccc1)C1CCN(S(=O)(=O)c2ccc3[nH]c(=O)ccc3c2)CC1`, the entry is “inactive”; as for `CCc1ccc(C(=O)CC2(O)C(=O)N(CCc3ccccc3)c3ccc(Br)cc32)cc1` (stereo not drawn), “inactive”; as for `Cc1ccc(-c2nnc(CN3CCN(C)CC3)o2)cc1`, “inactive”.
As for `CCn1nc(C)c(/C=N/NC(=O)Cc2ccc(Cl)cc2)c1C`, the figure is 7.94 µM (active).
Turning to `Cc1ccc(Cc2nc3ccccc3nc2SCC(=O)Nc2cccc(C(F)(F)F)c2)cc1`, the Potency result is “inactive”.
As for `COc1cccc(NC(=O)CSc2nnc(-c3cccnc3)o2)c1`, the entry is “inactive”; as for `CO[C@H]1O[C@@H]2O[C@@]3(C)CC[C@@H]4[C@@H](C)CC[C@@H]([C@H]1C)[C@@]24OO3`, “inactive”.
As for `O=C(CSc1nnc(-c2ccncc2)n1-c1ccccc1)Nc1ccc(Cl)c(Cl)c1`, the entry is “inactive”; as for `O=c1c(-c2ccccc2)coc2cc(O)ccc12`, 12.6 µM (active).
As for `Cc1cc(C)c(NC(=O)CN2CCCCCC2)c(C)c1`, the entry is “inactive”; as for `O=C1CC(c2ccccc2)CC2=C1C(c1ccco1)n1nc(C(F)(F)F)nc1N2` (stereo not drawn), “inactive”.
Take `OC(COc1ccc2ccccc2c1)CN1CCOCC1` (stereo not drawn): the Potency is 11.2 µM (active).
As for `CN(C)c1ccc(/C=C/c2sc3ccccc3[n+]2C)cc1`, the entry is “inactive”; as for `CN(C(=N)N)c1ccc(/C=C2\C=Cc3ccccc32)cc1`, “inactive”.
For `CN(C)C(CNC(=O)c1cc2ccccc2o1)c1ccccc1` (stereo not drawn), the Potency result was “inactive”.
As for `COc1cccc(C(O)c2nc(-c3ccc(C)c(C)c3)cs2)c1` (stereo not drawn), the entry is “inactive”; as for `Cc1cc(NC(=O)c2ccc(-c3ccc(Cl)cc3)o2)cc(-c2nc3ncccc3o2)c1O`, “inactive”; as for `Oc1ccc(-c2cccc(-c3ccc(O)cc3)c2)cc1`, 10 µM (active).
With `COc1ccc(-n2c(=O)c3ccccc3n(Cc3ccccc3Cl)c2=O)cc1`, the Potency entry was “inactive”.
Regarding `Cc1ccc(NC(=S)NC2CCCC2)cc1`, the Potency was 10 µM (active).
As for `Cc1cccc(C)c1NC(=O)CNC(=O)Cc1ccc(Br)cc1`, the entry is “inactive”.
As for `O=C(Nc1cc(-c2nc3ccccc3o2)ccc1Cl)c1cc([N+](=O)[O-])ccc1N1CCOCC1`, the entry is “inactive”; as for `CCC1=Nc2cc(C(=O)NCC(C)c3ccccc3)ccc2Sc2ccc(C)cc21` (stereo not drawn), “inactive”; as for `COc1cccc(CNCc2c(C(=O)O)n(Cc3ccc(C)cc3)c3cc(C)ccc23)c1OC`, “inactive”.
As for `Cc1cc(NC(=O)Nc2c[nH]c(=O)[nH]c2=O)ccc1Br`, the entry is “inactive”; as for `COc1cncc(-c2cnc3sc(NCCc4ccccn4)nn23)c1`, “inactive”.
Consider `O=C(C1CC1)N1CCc2cc(Br)cc(S(=O)(=O)N3CCN(c4ccccc4F)CC3)c21`, for which the Potency result was “inactive”.
As for `COc1ccc(-c2nn3c(=O)cc(CN4CCN(C(=O)c5ccc(OC)c(OC)c5)CC4)nc3s2)cc1`, the entry is “inactive”.
As for `CCOc1ccc(C(=O)CCC(=O)NC2=NCCS2)cc1`, the entry is “inactive”; as for `COc1ccc(CCn2cc3c(c2-c2ccc(Br)cc2)c(=O)n(C)c(=O)n3C)cc1OC`, “inactive”.
As for `CCOC(=O)c1c(-c2ccc(OC)cc2)oc2ccc(OCc3ccc(C(=O)OC)cc3)cc12`, the entry is “inactive”.
As to `O=C(c1noc2c1CCCC2)N1CCc2ccccc2C1`, the Potency was 5.62 µM (active).
As for `O=C(CN1CCC(NC(=O)Nc2ccccc2)CC1)Nc1cccc([N+](=O)[O-])c1`, the entry is “inactive”; as for `COc1ccc(Nc2ncc(C(=O)N3CCN(c4ccccc4OC)CC3)c3ccccc23)cc1`, “inactive”.
As for `CCN(CC)C(=O)CSc1nnc(-c2ccc(S(=O)(=O)NCc3ccccc3Cl)cc2)o1`, the entry is “inactive”; as for `COC(=O)c1ccc(Cn2c(SCC(=O)N(C)c3ccccc3)nc3ccccc32)cc1`, “inactive”; as for `O=C(NC(=S)Nc1ccc(Cl)cc1Cl)C1CC1`, 3.16 µM (active).
As for `O=C(Nc1ccc([N+](=O)[O-])cc1)C1CC12CCC2` (stereo not drawn), the entry is “inactive”.
With `CCn1c(=O)n(CC)c2cc(N3CCCC3)c(NC(=O)c3ccccc3Br)cc21`, the Potency result is “inactive”.
As for `CCc1nnc(NC(=O)/C=C/c2ccc(C)o2)s1`, the figure is 11.2 µM (active); as for `COc1ccc(Cn2c(=O)n(-c3ccccc3C)c(=O)c3c4c(sc32)CN(C(C)=O)CC4)cc1`, “inactive”.
As for `Cc1ccc2c(c1)-c1c(cnn1CC(=O)Nc1ccccc1C#N)CO2`, the entry is “inactive”; as for `Cc1ccc(C(=O)NNC(=O)c2ccc3c(c2)OCCO3)cc1`, 6.31 µM (active).
As for `CCOC(=O)c1c(NC(=O)CSc2cn(CCNC(=O)c3cccc(C(F)(F)F)c3)c3ccccc23)sc2c1CCC2`, the entry is “inactive”; as for `COc1ccccc1-c1sc2ccccc2c1-c1ccc(C(C)=O)cc1`, “inactive”; as for `Cc1cccc(NC(=O)COC(=O)c2ccccc2OCc2cccc(Br)c2)c1`, “inactive”.
On to `CNCCCOc1cc2nc(N3CCCN(C)CC3)nc(NC3CCN(C)CC3)c2cc1OC`, for which the Potency result is “inactive”.
As for `Cc1cccc(NC(=O)CSc2nc3c(oc4ccccc43)c(=O)n2-c2ccc(F)cc2)c1`, the entry is “inactive”.
As for `COc1ccccc1CNC(=O)CCCn1c(=O)c2ccccc2n(CC(=O)Nc2ccc(C)cc2Cl)c1=O`, the entry is “inactive”; as for `COc1cc2nc(N3CCCN(C)CC3)nc(NC(C)C)c2cc1OC`, “inactive”; as for `O=C(NCCCn1ccnc1)c1cc2c(s1)CCCC2`, “inactive”.
As for `O=C(O)c1ccccc1CSc1nc2ccccc2s1`, the figure is 5.62 µM (active); as for `CCCCn1nc(C(=O)N2CCc3ccccc32)c2ccccc2c1=O`, “inactive”; as for `COc1ccc(-c2[nH]c3c(c2-c2c(-n4cccc4)n(C)c(=O)n(C)c2=O)c(=O)n(C)c(=O)n3C)cc1`, “inactive”.
As for `CN(C(=O)CSc1nnc(-c2c[nH]c3ccccc23)o1)C1CCS(=O)(=O)C1` (stereo not drawn), the Potency entry was “inactive”.
As for `O=C(Nc1cccc2cccnc12)c1cccc2c(Br)cccc12`, the entry is “inactive”.
As for `Cc1ccc(N2CC(C(=O)Nc3ccc(N(C)C)cc3)CC2=O)cc1Cl` (stereo not drawn), the entry is “inactive”.
As for `Cn1c(SCc2c(F)cccc2Cl)nnc1-c1cnccn1`, the figure is 2.51 µM (active); as for `CCc1ccc(C(=O)COC(=O)c2ccco2)cc1`, “inactive”.
On to `CC1CCN(C(=S)c2ccc(-c3ccc(Cl)cc3Cl)o2)CC1`, for which the Potency entry is “inactive”.
As for `COc1ccc(S(=O)(=O)NCc2cccn2Cc2cccc(C)c2)cc1Cl`, the entry is “inactive”; as for `COc1cccc(CNC(=O)C(NS(=O)(=O)c2ccc3nc(C)sc3c2)C(C)C)c1` (stereo not drawn), “inactive”.
As for `O=C(Nc1ccccc1C(F)(F)F)c1nc(S(=O)(=O)Cc2ccccc2F)ncc1Cl`, the entry is “inactive”; as for `Cc1ccccc1C(=O)Nc1cc(C)c(O)c(-c2nc3ccccc3o2)c1`, “inactive”; as for `CC(=O)Cn1ncc(N2CCOCC2)c(Br)c1=O`, “inactive”.
Turning to `CCOc1cc(NC(=O)Nc2ccccc2)c(OCC)cc1NC(=O)CC`, the Potency result was “inactive”.
Take `Cc1ccccc1Nc1nn2c(=O)c3ccc(C(=O)NCCc4ccc(Cl)cc4)cc3nc2s1`: the Potency result is “inactive”.
As for `COc1ccc(-c2nc3ccccc3o2)cc1NC(=O)c1cc([N+](=O)[O-])ccc1N1CCOCC1`, the entry is “inactive”.
As for `COc1ccc(C(=O)OCC(=O)c2ccc(Cl)s2)c(OC)c1OC`, the entry is “inactive”.
As for `Cc1ccc(-c2cc(-c3coc4ccccc4c3=O)c3c(n2)-c2cc(Cl)ccc2OC3)cc1`, the entry is “inactive”; as for `CCOc1ccccc1NC(=O)C1=C(C)Nc2ncnn2C1c1ccc(NC(C)=O)cc1` (stereo not drawn), “inactive”; as for `O=C(c1cnn2ccccc12)N1CCc2ccccc21`, 3.16 µM (active).
